From PubChem BioAssay (NCI)
About 79,000 compounds went through this panel and 15% of them were active in at least one assay; those are over-represented in the sample as a whole. No stated cut-off is given here; in the data, active means growth inhibition above about 70%; inactive means the rest.

What was measured:
[1] = NCI Yeast Anticancer Drug Screen. Data for the rad50 strain (AID 155);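 further: 0% = growth of vehicle-only cultures of the same strain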; conditions: S. cerevisiae rad50 strain growth inhibition; at 50.0 µM; stronger effect = higher value
Procedure, shortened: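 Relative growth inhibition (compound vs vehicle) was measured in yeast with a defined repair-gene alteration.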

[2] = NCI Yeast Anticancer Drug Screen. Data for the mec2-1 strain (AID 157); conditions: S. cerevisiae mec2-1 strain, at 50.0 µM, stronger effect = higher value
Procedure, shortened: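 Readout is yeast growth inhibition, normalised to vehicle-treated controls, in the mec2-1 strain exposed to compound.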

[3] = NCI Yeast Anticancer Drug Screen. Data for the sgs1 mgt1 strain (AID 161);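 further: 0% = growth of cultures given vehicle only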; conditions: S. cerevisiae sgs1 mgt1 strain, at 50.0 µM, stronger effect = higher value
Procedure, shortened: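 Percent growth inhibition was derived by comparing compound-exposed mutant yeast with vehicle-exposed cultures. The strain carries alterations in DNA damage repair.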

[4] = NCI Yeast Anticancer Drug Screen. Data for the cln2 rad14 strain (AID 165);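 further: 0% = growth equal to vehicle treated cultures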; conditions: S. cerevisiae cln2 rad14 strain, at 50.0 µM, stronger effect = higher value
Procedure, shortened: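 Relative to vehicle controls, growth inhibition of compound-treated cln2 rad14 yeast was recorded.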

[5] = NCI Yeast Anticancer Drug Screen. Data for the bub3 strain (AID 167); conditions: S. cerevisiae bub3 mutant strain, at 50.0 µM, stronger effect = higher value
Procedure, shortened: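 Screening used yeast with an engineered genetic alteration affecting cell cycle control. Compound-exposed cultures were compared with vehicle cultures, and reduced growth was taken as inhibition.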

[6] = NCI Yeast Anticancer Drug Screen. Data for the mlh1 rad18 strain (AID 175); conditions: S. cerevisiae mlh1 rad18 strain growth inhibition; at 50.0 µM; stronger effect = higher value
Procedure, shortened: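 Test agents were incubated with a yeast strain of defined genotype (DNA damage repair defect). Inhibition of growth was derived by comparison with vehicle-exposed cultures.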

Measured: growth inhibition

COC(=O)C1=C(C(=O)OC)SC(=C2C3=C(SC(C(=O)OC)=C(C(=O)OC)S3)c3ccccc32)S1
inactive: [1] 31.1% | [2] -2.15% | [3] 21.9% | [4] 18.9% | [5] -4.6% | [6] 21.2%

C=CCOC(=O)C(C)OC(=O)/C(Cl)=C/C(=O)O (stereo unspecified)
inactive: [1] -2.45% | [2] 7.25% | [3] 16.4% | [4] -29.4% | [5] 10.5% | [6] 6.15%

CCCCOC(=O)COc1ccc(OC)cc1
inactive: [1] -4.5% | [2] -22.1% | [3] -13.3% | [4] -34.6% | [5] 3.45% | [6] 6.2%

O=C(Nc1ccc(Br)cc1)Oc1ccc(Cl)cc1C(=O)c1ccccc1
inactive: [1] 38% | [2] 8.5% | [3] 19.1% | [4] 29.5% | [5] 41.8% | [6] 20.5%

Cc1ccccc1C(O)(c1nccn1C)c1nccn1C
inactive: [1] 8.75% | [2] 5.5% | [3] 19.9% | [4] 9.55% | [5] 18.2% | [6] 37.3%

CC(C)OCN1COCN=C1NC#N
inactive: [1] 38.2% | [2] 12.2% | [3] 23.1% | [4] 28.7% | [5] -10.4% | [6] 33%

O=C(O)c1cccc(Br)c1[N+](=O)[O-]
inactive: [1] -19.9% | [2] -7.9% | [3] -26.6% | [4] -36.1% | [5] -8.1% | [6] -5.9%

CCCCCCCCCCCCCCCCCC(N)=O
inactive: [1] 5.2% | [2] -14.2% | [3] 3.35% | [4] -15.7% | [5] -2.5% | [6] 25.4%

Cc1ccc(NC(=O)CCCC(=O)C(C#N)c2nc3ccccc3s2)cc1C (stereo unspecified)
inactive: [1] 10.9% | [2] 14.6% | [3] -9.8% | [4] 0.7% | [5] -7.35% | [6] 15.1%

CCCCCC1OC1CC1OC1CCCCCCCC(=O)O (stereo unspecified)
inactive: [1] -5.5% | [2] -21.1% | [3] -3.85% | [4] -14.8% | [5] -12.8% | [6] -13.4%

O=C(CN1CCOCC1)NC(=O)c1ccccc1
inactive: [1] -3.6% | [2] -3.6% | [3] 6.25% | [4] 1.5% | [5] -0.1% | [6] -10.7%

Cc1ccc(N=Nc2c(O)c(S(=O)(=O)O)cc3cc(S(=O)(=O)O)ccc23)c(C)c1
inactive: [1] 8.55% | [2] -19.6% | [3] -13.8% | [4] 6.3% | [5] -14% | [6] 2.55%

O=C1CCSc2c(cnc3ccccc23)N1
inactive: [1] -17.1% | [2] -12.4% | [3] -26.4% | [4] -18.1% | [5] -18.6% | [6] -46.8%

Cc1nc(N/N=C/c2ccccc2Cl)[nH]c(=O)c1CCO
inactive: [1] -18.9% | [2] -2.8% | [3] -17.4% | [4] 12.2% | [5] -30.2% | [6] 4.15%

Cc1nc(C)c(Cc2ccccc2)o1
inactive: [1] 1.05% | [2] 20.9% | [3] 18.1% | [4] 27.6% | [5] 5.3% | [6] 30.7%

O=C1Nc2n[nH]c(=S)n2NC12c1ccccc1-c1ccccc12
inactive: [1] -45.8% | [2] -14.2% | [3] -28.1% | [4] -19.9% | [5] -21.7% | [6] -63.2%

CC(=O)Nc1ccc(Cc2[nH]c(=O)[nH]c(=O)c2Br)cc1
inactive: [1] 4.3% | [2] -30.9% | [3] -19.6% | [4] -0.6% | [5] 1.05% | [6] -16.2%

CC(=O)Oc1cc(C)ccc1C
inactive: [1] -2.7% | [2] -0.5% | [3] -18.2% | [4] -55.5% | [5] -21.8% | [6] -0.35%

CC1C=CCC2C(=O)OC(=O)C12 (stereo unspecified)
inactive: [1] 10.3% | [2] -1.65% | [3] -4.65% | [4] -3.8% | [5] -0.75% | [6] 15.6%

COC1=CC(O)(CC(N)=O)c2ccccc2C1=O (stereo unspecified)
inactive: [1] -5.3% | [2] -8.65% | [3] 10.6% | [4] -11.4% | [5] -23.9% | [6] 4.85%

S=c1sc2ccccc2n1CN1CCCC1
inactive: [1] 6.1% | [2] 0.05% | [3] 29.9% | [4] 11.9% | [5] 8.3% | [6] -6.65%

CCO/C=C(\C(=O)OC)S(=O)(=O)c1ccc(C)cc1
inactive: [1] -18.5% | [2] 3.1% | [3] 2.35% | [4] 1.7% | [5] -9.1% | [6] -19.5%

Oc1ccc(Cl)cc1Cc1cc(Cl)cc(Cc2cc(Cl)cc(Cc3cc(Cl)cc(Cc4cc(Cl)ccc4O)c3O)c2O)c1O
inactive: [1] -31.2% | [2] 0.5% | [3] -5.4% | [4] -16.6% | [5] -26% | [6] -27.1%

N#CC(CN1CCOCC1)[N+](=O)[O-] (stereo unspecified)
inactive: [1] -2.2% | [2] -4.6% | [3] -14.2% | [4] -24.6% | [5] 16.6% | [6] -13.6%

C=CCS(=O)CC(NC(=O)c1ccccc1)C(=O)O (stereo unspecified)
inactive: [1] -32% | [2] -3.75% | [3] 20.6% | [4] -15.4% | [5] 4.1% | [6] -13.4%

Nc1c(S(=O)(=O)O)cc(S(=O)(=O)O)c2ccc(N=Nc3ccccc3)c(O)c12
inactive: [1] 7.15% | [2] 0.9% | [3] -10.8% | [4] -3.05% | [5] -8.7% | [6] -15.7%

CCOP(=O)(OCC)C1=C(P(=O)(OCC)OCC)C(F)(F)C1(F)F
inactive: [1] -9.35% | [2] -5% | [3] -6.7% | [4] -13.1% | [5] -0.95% | [6] -6.3%

c1cnc(NC(Nc2ncccn2)c2ccco2)nc1
inactive: [1] -6.5% | [2] -8.9% | [3] -5.55% | [4] -21.9% | [5] -12.2% | [6] -10.4%

CC1(C(=O)O)CCC(C(=O)Nc2ccccc2)C1(C)C (stereo unspecified)
inactive: [1] -11.2% | [2] -20.6% | [3] 5.05% | [4] -0.35% | [5] -13.1% | [6] 1.9%

O=C(CCCSCCCC(=O)NN=C1CCSCC1)NN=C1CCSCC1
inactive: [1] -0.9% | [2] -4.3% | [3] 10.8% | [4] 21.2% | [5] -7.85% | [6] -7.65%

O=C(O)C(Cc1ccccc1)C(=O)O.[NH2-].[NH2-].[Pt+2]
inactive: [1] -11.7% | [2] -0.95% | [3] 10.9% | [4] 13.1% | [5] 1.25% | [6] 24.2%

COc1ccc(C(=O)O[C@@H]2CCN3CC[C@H](C)[C@H]23)cc1
inactive: [1] 7.4% | [2] -22.5% | [3] 7.3% | [4] 12.7% | [5] -6.35% | [6] -74.8%

Cc1ccc2c(c1)sc(C)[n+]2CCO
inactive: [1] -19.9% | [2] -19.5% | [3] -38.8% | [4] -5.65% | [5] -9.65% | [6] -18.4%

CC(C)CC1=[N+]=C(NC#N)N=C(CCC(=O)Nc2ccccc2[N+](=O)[O-])C1
inactive: [1] -10.1% | [2] -5.5% | [3] -5.55% | [4] 20.9% | [5] 0.65% | [6] 1.7%

NCc1c(Cl)c(Cl)c(Cl)c(CN)c1Cl
inactive: [1] 21.3% | [2] -14.2% | [3] 14.1% | [4] 11.9% | [5] 17.8% | [6] 19.5%

O=C1C=CC2(CCC23C=CC(=O)O3)O1 (stereo unspecified)
inactive: [1] 13% | [2] 1.95% | [3] 11% | [4] 4.2% | [5] 12.2% | [6] 20.1%

CN1CCC(c2ccccc2)(c2ccccc2)C(O)C1 (stereo unspecified)
inactive: [1] 1.15% | [2] -0.45% | [3] 13.7% | [4] 4.35% | [5] 3.3% | [6] 4.7%

O=C1c2ccccc2C(=O)N1CCc1ncc(-c2ccccc2)[nH]1
inactive: [1] -16.4% | [2] 7.85% | [3] -16.1% | [4] 12.4% | [5] 1.1% | [6] 1.9%

COc1cc(O)c(C(C)=O)c(OC)c1
inactive: [1] -8.25% | [2] -12.8% | [3] -10.1% | [4] -31.1% | [5] -0.2% | [6] -2.05%

CNc1cc2oc(=O)cc(C)c2cc1C
inactive: [1] 19.8% | [2] -12.5% | [3] 6.8% | [4] 3.6% | [5] 14.2% | [6] 10.4%

CN1C(c2ccccc2)=C(C#N)C(=O)CC(c2ccco2)N1C (stereo unspecified)
inactive: [1] 4.3% | [2] -4.4% | [3] 4.65% | [4] 10.9% | [5] 11% | [6] 13.1%
